The record followed here is ChEMBL document CHEMBL1961873, “Compounds: GSK PKIS; Assays: Nanosyn kinase panel” (2012).

For assay [1], the target named is 5'-AMP-activated protein kinase catalytic subunit alpha-2 (Homo sapiens) (UniProt P54646). The conditions noted are these: at 1 µM.
Assay [2] deals with T1, NUAK family SNF1-like kinase 1 (Homo sapiens) (UniProt O60285).
T1 sequence (whole entry): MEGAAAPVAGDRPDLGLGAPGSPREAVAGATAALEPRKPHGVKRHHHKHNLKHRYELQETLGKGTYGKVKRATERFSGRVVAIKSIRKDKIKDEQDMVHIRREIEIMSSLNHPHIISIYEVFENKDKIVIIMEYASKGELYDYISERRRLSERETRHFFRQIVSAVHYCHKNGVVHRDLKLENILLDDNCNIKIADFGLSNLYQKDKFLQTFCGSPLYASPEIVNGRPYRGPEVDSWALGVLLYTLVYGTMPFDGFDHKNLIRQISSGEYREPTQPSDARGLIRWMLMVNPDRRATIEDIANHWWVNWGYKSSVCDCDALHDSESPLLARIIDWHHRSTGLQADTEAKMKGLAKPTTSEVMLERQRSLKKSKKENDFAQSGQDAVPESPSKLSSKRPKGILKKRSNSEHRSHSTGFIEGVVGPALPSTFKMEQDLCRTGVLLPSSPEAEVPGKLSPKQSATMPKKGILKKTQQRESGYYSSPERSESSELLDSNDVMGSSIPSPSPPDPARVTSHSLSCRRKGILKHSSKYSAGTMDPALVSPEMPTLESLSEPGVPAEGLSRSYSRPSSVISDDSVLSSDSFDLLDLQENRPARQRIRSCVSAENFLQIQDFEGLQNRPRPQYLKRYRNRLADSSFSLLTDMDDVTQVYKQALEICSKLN
The conditions noted are these: at 0.1 µM.

Assay [3] concerns the target T1, NUAK family SNF1-like kinase 1 (Homo sapiens). The conditions noted are these: at 1 µM.
For assay [4], the target named is T2, Serine/threonine-protein kinase BRSK1 (Homo sapiens) (UniProt Q8TDC3).
T2 sequence (whole entry): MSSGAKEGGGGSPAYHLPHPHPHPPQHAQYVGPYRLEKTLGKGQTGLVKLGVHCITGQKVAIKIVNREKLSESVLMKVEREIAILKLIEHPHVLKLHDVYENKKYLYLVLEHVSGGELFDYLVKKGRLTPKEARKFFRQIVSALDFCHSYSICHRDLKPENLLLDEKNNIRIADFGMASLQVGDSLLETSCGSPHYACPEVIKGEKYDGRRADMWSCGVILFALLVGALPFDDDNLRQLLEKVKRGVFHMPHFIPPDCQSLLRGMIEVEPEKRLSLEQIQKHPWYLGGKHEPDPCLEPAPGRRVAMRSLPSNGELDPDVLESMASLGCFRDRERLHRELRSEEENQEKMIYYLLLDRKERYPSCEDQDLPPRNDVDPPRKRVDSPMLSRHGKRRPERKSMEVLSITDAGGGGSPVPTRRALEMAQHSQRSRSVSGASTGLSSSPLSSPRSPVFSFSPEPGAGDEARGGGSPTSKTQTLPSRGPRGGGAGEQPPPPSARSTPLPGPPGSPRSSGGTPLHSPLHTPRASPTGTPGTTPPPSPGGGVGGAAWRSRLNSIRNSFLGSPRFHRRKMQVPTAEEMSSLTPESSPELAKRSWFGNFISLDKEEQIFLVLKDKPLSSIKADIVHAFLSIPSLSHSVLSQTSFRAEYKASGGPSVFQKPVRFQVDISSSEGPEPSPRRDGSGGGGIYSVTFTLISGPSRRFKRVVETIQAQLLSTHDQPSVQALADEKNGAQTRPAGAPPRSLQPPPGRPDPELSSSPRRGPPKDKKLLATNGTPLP
The conditions noted are these: at 0.1 µM.

The target in assay [5] is T2, Serine/threonine-protein kinase BRSK1 (Homo sapiens). The conditions noted are these: at 1 µM.
The target of assay [6] is T3, Serine/threonine-protein kinase BRSK2 (Homo sapiens) (UniProt Q8IWQ3).
T3 sequence (whole entry): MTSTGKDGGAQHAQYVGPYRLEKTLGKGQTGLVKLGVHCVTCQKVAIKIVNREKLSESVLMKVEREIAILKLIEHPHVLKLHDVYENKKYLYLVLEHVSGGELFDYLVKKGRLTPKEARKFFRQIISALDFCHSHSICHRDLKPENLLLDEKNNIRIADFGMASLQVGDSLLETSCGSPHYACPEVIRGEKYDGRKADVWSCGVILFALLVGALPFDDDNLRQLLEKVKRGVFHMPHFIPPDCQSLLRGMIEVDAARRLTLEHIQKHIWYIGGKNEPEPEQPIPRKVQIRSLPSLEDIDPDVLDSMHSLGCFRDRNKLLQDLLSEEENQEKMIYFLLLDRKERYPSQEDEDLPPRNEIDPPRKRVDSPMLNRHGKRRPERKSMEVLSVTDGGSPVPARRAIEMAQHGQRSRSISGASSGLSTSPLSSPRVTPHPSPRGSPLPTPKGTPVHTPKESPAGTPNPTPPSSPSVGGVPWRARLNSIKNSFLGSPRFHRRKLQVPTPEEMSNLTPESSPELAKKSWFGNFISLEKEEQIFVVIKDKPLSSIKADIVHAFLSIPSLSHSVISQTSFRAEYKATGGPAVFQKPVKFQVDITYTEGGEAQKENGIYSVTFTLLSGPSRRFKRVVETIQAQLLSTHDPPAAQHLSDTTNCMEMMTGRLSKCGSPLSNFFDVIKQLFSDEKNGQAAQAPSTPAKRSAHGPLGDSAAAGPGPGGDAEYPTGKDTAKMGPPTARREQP
The conditions noted are these: at 0.1 µM.

Assay [7] concerns the target T3, Serine/threonine-protein kinase BRSK2 (Homo sapiens). The conditions noted are these: at 1 µM.
The target in assay [8] is Calcium/calmodulin-dependent protein kinase type 1D (Homo sapiens) (UniProt Q8IU85). The conditions noted are these: at 0.1 µM.
Assay [9] has the same target. The conditions noted are these: at 1 µM.
Assay [10] addresses Calcium/calmodulin-dependent protein kinase type II subunit alpha (Homo sapiens) (UniProt Q9UQM7). The conditions noted are these: at 0.1 µM.
Assay [11] shares this target. The conditions noted are these: at 1 µM.
For assay [12], the target named is Calcium/calmodulin-dependent protein kinase type II subunit delta (Homo sapiens) (UniProt Q13557). The conditions noted are these: at 0.1 µM.
The target is the same in assay [13]. The conditions noted are these: at 1 µM.
For assay [14], the target named is T4, Calcium/calmodulin-dependent protein kinase type IV (Homo sapiens) (UniProt Q16566).
T4 sequence (whole entry): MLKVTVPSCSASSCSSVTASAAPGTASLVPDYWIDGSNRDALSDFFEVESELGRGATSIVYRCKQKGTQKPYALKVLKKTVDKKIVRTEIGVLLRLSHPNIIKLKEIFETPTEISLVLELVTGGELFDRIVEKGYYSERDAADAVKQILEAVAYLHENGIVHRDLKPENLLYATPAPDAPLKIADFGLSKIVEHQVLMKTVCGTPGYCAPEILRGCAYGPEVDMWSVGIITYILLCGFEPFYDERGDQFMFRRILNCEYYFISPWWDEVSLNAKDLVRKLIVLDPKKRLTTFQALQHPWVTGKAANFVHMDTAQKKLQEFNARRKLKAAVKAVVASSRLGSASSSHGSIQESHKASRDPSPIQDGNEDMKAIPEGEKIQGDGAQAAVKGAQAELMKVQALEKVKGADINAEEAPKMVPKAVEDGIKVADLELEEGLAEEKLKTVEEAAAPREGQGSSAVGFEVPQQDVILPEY
The conditions noted are these: at 0.1 µM.

The target of assay [15] is T4, Calcium/calmodulin-dependent protein kinase type IV (Homo sapiens). The conditions noted are these: at 1 µM.
Assay [16] addresses T5, Serine/threonine-protein kinase Chk1 (Homo sapiens) (UniProt O14757).
T5 sequence (whole entry): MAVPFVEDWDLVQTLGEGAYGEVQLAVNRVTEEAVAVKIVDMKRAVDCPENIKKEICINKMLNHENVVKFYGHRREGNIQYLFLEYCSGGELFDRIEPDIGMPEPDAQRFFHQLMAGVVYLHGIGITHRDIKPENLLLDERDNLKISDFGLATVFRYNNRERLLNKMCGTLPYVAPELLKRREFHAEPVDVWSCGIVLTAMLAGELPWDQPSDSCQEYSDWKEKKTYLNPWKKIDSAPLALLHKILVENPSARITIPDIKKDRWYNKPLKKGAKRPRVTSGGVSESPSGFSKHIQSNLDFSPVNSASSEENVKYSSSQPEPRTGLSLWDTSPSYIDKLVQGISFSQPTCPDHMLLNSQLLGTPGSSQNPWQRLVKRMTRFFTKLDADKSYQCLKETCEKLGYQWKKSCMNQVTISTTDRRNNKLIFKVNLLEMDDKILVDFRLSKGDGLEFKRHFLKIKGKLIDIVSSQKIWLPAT
The conditions noted are these: at 0.1 µM.

Assay [17] deals with T5, Serine/threonine-protein kinase Chk1 (Homo sapiens). The conditions noted are these: at 1 µM.
Assay [18] concerns the target Serine/threonine-protein kinase Chk2 (Homo sapiens) (UniProt O96017). The conditions noted are these: at 0.1 µM.
Assay [19] has the same target. The conditions noted are these: at 1 µM.
For assay [20], the target named is Death-associated protein kinase 1 (Homo sapiens) (UniProt P53355). The conditions noted are these: at 0.1 µM.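 Further: reported figure is the mean inhibition of DAPK1.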
Chain of Death-associated protein kinase 1 (Homo sapiens) (P53355 whole entry, looked up): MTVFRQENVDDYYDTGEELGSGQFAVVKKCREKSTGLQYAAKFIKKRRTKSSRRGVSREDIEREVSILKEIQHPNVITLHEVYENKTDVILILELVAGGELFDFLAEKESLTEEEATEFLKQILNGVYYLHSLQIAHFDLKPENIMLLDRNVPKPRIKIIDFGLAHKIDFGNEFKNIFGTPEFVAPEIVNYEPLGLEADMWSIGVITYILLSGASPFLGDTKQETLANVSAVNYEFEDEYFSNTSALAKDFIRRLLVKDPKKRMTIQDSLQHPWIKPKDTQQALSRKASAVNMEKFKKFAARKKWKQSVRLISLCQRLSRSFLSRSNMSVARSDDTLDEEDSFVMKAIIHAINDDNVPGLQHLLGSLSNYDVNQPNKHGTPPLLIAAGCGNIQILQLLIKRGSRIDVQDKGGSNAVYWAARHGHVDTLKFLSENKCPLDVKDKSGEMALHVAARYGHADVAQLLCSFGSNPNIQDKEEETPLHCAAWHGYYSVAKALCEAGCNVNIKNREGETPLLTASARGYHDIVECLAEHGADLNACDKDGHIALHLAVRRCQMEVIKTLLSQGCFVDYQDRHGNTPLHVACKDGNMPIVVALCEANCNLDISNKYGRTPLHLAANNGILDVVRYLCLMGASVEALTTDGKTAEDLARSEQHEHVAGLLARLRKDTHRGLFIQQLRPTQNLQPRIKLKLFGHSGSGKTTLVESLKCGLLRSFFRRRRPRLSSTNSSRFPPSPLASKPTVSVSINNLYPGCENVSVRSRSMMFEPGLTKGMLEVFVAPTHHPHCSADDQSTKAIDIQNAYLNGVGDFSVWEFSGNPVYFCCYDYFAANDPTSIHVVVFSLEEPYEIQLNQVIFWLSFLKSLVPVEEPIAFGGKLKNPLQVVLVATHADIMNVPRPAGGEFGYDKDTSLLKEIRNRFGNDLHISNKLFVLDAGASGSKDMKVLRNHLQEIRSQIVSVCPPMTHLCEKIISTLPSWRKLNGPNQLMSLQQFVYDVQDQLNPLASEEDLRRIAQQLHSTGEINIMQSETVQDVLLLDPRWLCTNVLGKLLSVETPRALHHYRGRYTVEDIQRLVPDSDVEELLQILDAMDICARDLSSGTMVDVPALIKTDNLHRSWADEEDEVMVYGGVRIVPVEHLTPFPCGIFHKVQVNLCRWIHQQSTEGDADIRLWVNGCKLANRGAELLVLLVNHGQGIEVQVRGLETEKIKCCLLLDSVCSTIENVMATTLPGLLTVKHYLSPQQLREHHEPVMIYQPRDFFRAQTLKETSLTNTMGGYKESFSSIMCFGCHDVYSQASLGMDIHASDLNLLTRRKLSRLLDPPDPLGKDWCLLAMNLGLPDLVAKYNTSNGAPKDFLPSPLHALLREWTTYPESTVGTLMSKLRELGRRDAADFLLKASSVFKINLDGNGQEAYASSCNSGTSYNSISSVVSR

Chain of Serine/threonine-protein kinase Chk2 (Homo sapiens) (O96017 whole entry): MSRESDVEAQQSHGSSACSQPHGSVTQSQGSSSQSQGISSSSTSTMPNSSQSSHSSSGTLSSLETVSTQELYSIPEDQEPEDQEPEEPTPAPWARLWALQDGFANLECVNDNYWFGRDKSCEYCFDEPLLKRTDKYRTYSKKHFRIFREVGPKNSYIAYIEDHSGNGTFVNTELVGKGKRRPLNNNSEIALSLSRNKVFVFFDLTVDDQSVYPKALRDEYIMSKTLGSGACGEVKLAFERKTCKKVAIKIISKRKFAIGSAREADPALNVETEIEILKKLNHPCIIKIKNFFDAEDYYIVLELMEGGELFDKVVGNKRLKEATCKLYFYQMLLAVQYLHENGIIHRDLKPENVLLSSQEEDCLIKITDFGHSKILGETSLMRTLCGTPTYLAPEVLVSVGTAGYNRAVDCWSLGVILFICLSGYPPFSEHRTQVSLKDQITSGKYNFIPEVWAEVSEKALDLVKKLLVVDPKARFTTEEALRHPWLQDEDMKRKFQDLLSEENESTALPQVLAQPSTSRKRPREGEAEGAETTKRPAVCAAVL
Chain of Calcium/calmodulin-dependent protein kinase type II subunit delta (Homo sapiens) (Q13557 whole entry): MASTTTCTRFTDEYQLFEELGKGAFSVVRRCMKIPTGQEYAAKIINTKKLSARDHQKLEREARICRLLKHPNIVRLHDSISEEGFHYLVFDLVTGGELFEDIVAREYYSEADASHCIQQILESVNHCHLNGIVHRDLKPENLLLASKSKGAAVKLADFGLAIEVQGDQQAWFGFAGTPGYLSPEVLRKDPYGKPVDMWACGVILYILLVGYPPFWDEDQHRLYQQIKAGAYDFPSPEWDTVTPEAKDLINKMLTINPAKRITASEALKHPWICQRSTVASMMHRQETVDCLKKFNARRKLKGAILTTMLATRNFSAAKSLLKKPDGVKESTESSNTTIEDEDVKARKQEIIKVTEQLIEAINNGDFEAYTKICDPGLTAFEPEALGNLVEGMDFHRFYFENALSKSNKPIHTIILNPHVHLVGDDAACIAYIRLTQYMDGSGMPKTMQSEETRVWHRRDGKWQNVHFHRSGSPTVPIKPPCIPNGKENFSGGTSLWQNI
Chain of 5'-AMP-activated protein kinase catalytic subunit alpha-2 (Homo sapiens) (P54646 whole entry, looked up): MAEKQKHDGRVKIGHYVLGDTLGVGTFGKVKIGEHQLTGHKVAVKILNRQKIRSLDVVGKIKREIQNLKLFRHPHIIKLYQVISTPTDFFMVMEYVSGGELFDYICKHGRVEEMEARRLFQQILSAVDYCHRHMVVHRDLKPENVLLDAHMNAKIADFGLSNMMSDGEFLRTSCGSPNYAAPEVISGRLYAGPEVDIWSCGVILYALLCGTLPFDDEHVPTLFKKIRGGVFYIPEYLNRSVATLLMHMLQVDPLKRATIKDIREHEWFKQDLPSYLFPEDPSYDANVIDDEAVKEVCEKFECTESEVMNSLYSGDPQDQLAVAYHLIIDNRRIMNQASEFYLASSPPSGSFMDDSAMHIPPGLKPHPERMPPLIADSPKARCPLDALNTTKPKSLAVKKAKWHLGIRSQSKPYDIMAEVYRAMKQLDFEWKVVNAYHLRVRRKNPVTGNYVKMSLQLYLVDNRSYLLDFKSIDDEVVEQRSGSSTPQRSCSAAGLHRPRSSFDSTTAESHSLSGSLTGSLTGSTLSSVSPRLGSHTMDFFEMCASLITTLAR
Chain of Calcium/calmodulin-dependent protein kinase type II subunit alpha (Homo sapiens) (Q9UQM7 whole entry): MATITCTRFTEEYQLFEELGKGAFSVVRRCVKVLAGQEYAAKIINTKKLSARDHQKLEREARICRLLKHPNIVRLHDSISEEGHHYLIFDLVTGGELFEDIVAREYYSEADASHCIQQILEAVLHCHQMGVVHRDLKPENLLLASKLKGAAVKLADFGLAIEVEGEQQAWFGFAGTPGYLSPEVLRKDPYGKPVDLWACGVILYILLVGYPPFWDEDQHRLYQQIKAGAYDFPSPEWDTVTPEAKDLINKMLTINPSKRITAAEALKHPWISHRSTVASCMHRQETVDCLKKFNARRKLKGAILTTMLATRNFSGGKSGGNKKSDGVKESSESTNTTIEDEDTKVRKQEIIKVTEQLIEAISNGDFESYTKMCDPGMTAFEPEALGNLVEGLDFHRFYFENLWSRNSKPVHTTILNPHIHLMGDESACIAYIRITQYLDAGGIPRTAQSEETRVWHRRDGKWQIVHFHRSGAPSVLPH
Chain of Calcium/calmodulin-dependent protein kinase type 1D (Homo sapiens) (Q8IU85 whole entry, looked up): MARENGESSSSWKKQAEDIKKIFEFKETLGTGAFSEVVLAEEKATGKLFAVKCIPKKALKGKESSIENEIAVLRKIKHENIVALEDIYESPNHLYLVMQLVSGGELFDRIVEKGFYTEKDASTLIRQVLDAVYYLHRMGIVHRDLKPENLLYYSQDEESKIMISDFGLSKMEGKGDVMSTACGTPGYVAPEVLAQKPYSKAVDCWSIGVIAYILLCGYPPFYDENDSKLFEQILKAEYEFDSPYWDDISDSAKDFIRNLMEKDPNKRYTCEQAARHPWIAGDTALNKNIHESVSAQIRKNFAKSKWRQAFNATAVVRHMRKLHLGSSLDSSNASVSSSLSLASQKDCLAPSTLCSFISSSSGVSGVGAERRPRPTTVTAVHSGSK

By inhibition is commonly meant the relative decrease from the control value, in per cent. Consider `NS(=O)(=O)c1ccc(N/N=C2\C(=O)Nc3ccc(-c4cnco4)cc32)cc1`, for which the inhibition was 11.8% in assay [1]; 5.26% in assay [2]; 35.2% in [3]; 2.76% in assay [4]; 14.5% in [5]; 3.56% in assay [6]. Moreover, the inhibition is 23.8% in [7]; -0.53% in assay [8]; 2.62% in [9]; 0.21% in assay [10]; 4.17% in assay [11]; 2.48% in assay [12]. Further, the inhibition is 16.3% in [13]; -0.57% in [14]; -0.99% in [15]; -0.45% in assay [16]; 6.95% in [17]; 0.92% in [18]. The inhibition was 5.7% in assay [19] and -1.79% in [20].

For the molecule `Cc1ccc(C(=O)NC(C)C)cc1-c1ccc(C(=O)NCC2CC2)cc1`, the inhibition in assay [1] is -5.48%; in [2] it was 3.9%; in [3], 3.92%; in [4], 1.12%; in [5], -1.28%; in assay [6], 0.51%. Moreover, the inhibition in [7] was 1.61%; in assay [8], -1.04%; in [9], 0.57%; in [10], -4.62%; in assay [11] it was -3.85%; in [12], -3.04%. Further, the inhibition was -1.11% in [13]; -0.94% in assay [14]; -2.57% in assay [15]; -1.72% in assay [16]; -3.38% in [17]; -3.25% in [18]. Further, the inhibition in [19] is -2.4%; in [20] it was -2.08%.

In the case of `O=C1Nc2ccccc2/C1=C/Nc1ccc(-n2cncn2)cc1`, the inhibition is 15.5% in assay [1]; 8.76% in [2]; 38.7% in assay [3]; 2.17% in assay [4]; 17.2% in [5]; 4.08% in assay [6]. Besides, the inhibition in [7] worked out at 26.3%; in [8], 0.18%; in assay [9], 0.98%; in [10] it was 3.66%; in assay [11], 4.05%; in assay [12], 2.3%. For the same molecule, the inhibition was 6.83% in assay [13]; -0.87% in assay [14]; -2.92% in assay [15]; 1.77% in [16]; 13.5% in assay [17]; 3.98% in assay [18]. The inhibition in assay [19] is 14.9%; in assay [20], 5.75%.

With `Fc1ccc(-c2ncn(C3CCNCC3)c2-c2ccnc(Oc3ccc(F)c(F)c3)n2)cc1`, the inhibition in assay [1] amounted to 4.77%; in [2] it was 2.44%; in assay [3], 6.58%; in [4], 1.29%; in assay [5], 3.93%; in assay [6] it was 3.75%. Also, the inhibition in assay [7] is 5.29%; in assay [8], -1.15%; in [9] it was -1.08%; in assay [10] it was 2.48%; in assay [11], 0.43%; in assay [12], 1.91%. The inhibition in [13] was 4.38%; in assay [14] it was -2.42%; in assay [15] it was -1.76%; in assay [16], -3.21%; in assay [17], 5.61%; in assay [18], 2.5%. The inhibition was 2.87% in assay [19] and 3.38% in [20].

Regarding `Fc1ccc(-c2c(-c3ccncc3)nc3n2CCS3)cc1`, the inhibition in assay [1] is 4.29%; in assay [2], -0.3%; in assay [3], 1.86%; in assay [4], -0.79%; in assay [5], 0.97%; in assay [6], 0.47%. Further, the inhibition is 3.65% in assay [7]; 2.44% in assay [8]; -0.09% in [9]; 0.37% in [10]; 0.88% in assay [11]; 1.78% in [12]. In addition, the inhibition in assay [13] was 2.01%; in assay [14], 1.18%; in assay [15] it was -0.25%; in assay [16], 0.42%; in [17], 2.88%; in [18], 1.49%. The inhibition in [19] was 0.52%; in assay [20], -0.64%.

On to `NS(=O)(=O)c1ccc(Nc2cc(-c3ccc(O)c(F)c3)n[nH]2)cc1`, for which the inhibition in assay [1] is 8.67%; in assay [2], 2.73%; in assay [3] it was 11%; in [4] it was 0.57%; in assay [5], 10.9%; in assay [6], 2.75%. Further, the inhibition in [7] was 16.7%; in assay [8] it was -0.17%; in [9], 0.78%; in [10], -4.96%; in [11], -4.72%; in assay [12], -3.72%. The inhibition in [13] is 1.69%; in assay [14], 0.82%; in assay [15], 0.53%; in assay [16], -5.01%; in assay [17], 8.18%; in assay [18], -1.68%. In addition, the inhibition was 3.93% in assay [19] and -2.1% in assay [20].
